Screening results deposited in PubChem BioAssay by Sanford-Burnham Center for Chemical Genomics.
Shown are actives, neighbours in structure and some others; about 3.2% of the full set was active somewhere.
PfGluPho inh: PfG6PD (Plasmodium falciparum) enzyme inhibition; PfGluPho enzyme, NADPH resazurin-diaphorase fluorescence; inhibition, % at 20 µM; hit rate 0.78% among 350,000; AID 504690;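 active means inhibition reaching at least a set limit at 20 µM in the primary screen, cut at about 59% in these data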
aDG glyco up: alpha-DG glycosylation activation | hit rate 0.22% among 360,000 | activation, % at 10 µM | Pro5-aDG cells, alpha-DG glycosylation AlphaScreen (IIH6); 0% Pro5, 100% B10-LARGE cell signal;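 active means activation of at least 8% versus controls, or a plate z-score of at least 8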;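 further: Pro5 are CHO cells carrying HIG-tagged alpha-DG that lacks glycosylation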
H9c2 protect: protects H9c2 cardiomyocytes from peroxide injury | H2O2 injury protection, ATPLite, 2 h | protection from H2O2 cell death, % at 20 µM | hit rate 0.63% among 360,000 | AID 588492;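 active means compounds giving at least 50% protection of heart cells from peroxide-induced death in the single-dose screen, raw or plate-pattern-corrected value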
FAS TE block: blocks the thioesterase domain of human fatty acid synthase. hit rate 0.67% among 360,000. inhibition, % at 15 µM. recombinant FAS-TE, OMFH fluorogenic substrate, fluorescence endpoint;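 active means compounds whose normalised, plate-corrected inhibition of enzyme fluorescence in the single-dose primary screen is 50% or more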
CRFBP-R2 agonist: agonists of human CRF-binding protein/CRF-R2 receptor complex | HEK293 CRF-R2/CRF-BP, calcium dye fluorescence (FLIPR); percent of saturating CRF peptide response | activation, % at 13.2 µM | hit rate 0.46% among 350,000 | AID 588473;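 active means activation of at least 50%, plus an integration ratio under a set limit after plate pattern correction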
CRFBP-R2 block: blocks CRF-induced signaling of the CRF-BP/CRF-R2 complex | HEK293 CRF-R2/CRF-BP, CRF-induced calcium fluorescence | inhibition, % at 11.8 µM | hit rate 0.59% among 350,000 | AID 588475;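 active means inhibition of the ligand-induced calcium signal above about 50% at the single tested concentration, limit read from the data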
PfGluPho conf: PfG6PD inhibition, single-dose confirmed; shares compounds with PfGluPho inh; recombinant PfGluPho, NADPH-diaphorase-resazurin fluorescence; inhibition, % at 20 µM; hit rate 34% among 2,400;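 active means inhibition of at least 50% at 20 µM in any single replicate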
Diaphorase 10uM: counter-screen for P. falciparum G6PD inhibitors: diaphorase inhibitors, oxidizers; shares compounds with PfGluPho inh; diaphorase-coupled resazurin reduction, fluorescence, NADPH 10 uM; inhibition, % at 20 µM; hit rate 39% among 820; AID 504862;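 active means average inhibition reaching 50% or more with the compound at 20 µM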;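 further: resorufin red fluorescence formed as diaphorase reduces resazurin using NADPH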
Diaphorase 30uM: counter-screen for P. falciparum G6PD inhibitors: diaphorase inhibitors, oxidizers; shares compounds with PfGluPho inh; Diaphorase/resazurin coupled assay, resorufin fluorescence, 30 uM NADPH; inhibition, % at 20 µM; hit rate 29% among 820;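 active means inhibition averaging 50% or more, tested at 20 µM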
Numbers stand for hits; 0 = inactive; - = no result shown.

SMILES	PfGluPho inh	aDG glyco up	H9c2 protect	FAS TE block	CRFBP-R2 agonist	CRFBP-R2 block	PfGluPho conf	others
COc1ccc2[nH]c(=O)c(CN(Cc3nnnn3Cc3ccc(F)cc3)CC3CCCO3)cc2c1 (stereo unspecified)	0	0	0	0	0	0	-
Cc1ccc(C)c(NC(=S)Nc2cccc3cnccc23)c1	101.0	0	0	0	0	0	0
Cc1ccc(-c2cn3c(=S)[nH]nc3s2)cc1	65	0	0	0	0	0	0
[O-]/[N+](=C\c1ccncc1)c1ccccc1	74	0	0	0	0	0	52	Diaphorase 10uM=0;Diaphorase 30uM=0
CCO/C(C)=N/Oc1cncnc1	-	0	0	0	-	-	-
O=C(Nc1ncc([N+](=O)[O-])s1)c1ccc2c(c1)OCO2	125.9	0	0	0	0	0	86.9	Diaphorase 10uM=83.5;Diaphorase 30uM=78.2
Cc1cc(C)c(S(=O)(=O)c2ccccc2Cl)c(Cl)n1	-	0	0	0	-	-	-
O=C1c2ccccc2C(Nc2ccc3c(c2)OCO3)N1Cc1ccc2c(c1)OCO2 (stereo unspecified)	60	0	0	0	0	0	0
Cc1cc(/C=C(\C#N)C(=O)OCC(=O)N(C)c2c(N)n(Cc3ccccc3)c(=O)[nH]c2=O)c(C)n1CC(C)C	0	0	0	0	0	0	-
CCOC(=O)c1c(C)oc2c1c(C=NCc1ccccn1)c(O)c1ccccc12	68	0	0	0	0	0	0
O=c1[nH]c2ccc(NCc3ccccc3OCc3ccc(Cl)cc3)cc2[nH]1	73	0	0	0	0	0	47	Diaphorase 10uM=0;Diaphorase 30uM=0
O=C(O)c1cc(C(=O)O)c(-c2ccccc2)c(C(=O)O)c1	0	0	0	0	0	0	-
O=C(NCC(O)c1ccc2ccccc2c1)c1c(F)cccc1F (stereo unspecified)	0	0	0	0	0	0	-
O=C(COc1ccccc1-c1ccccc1)N/N=C/c1cccc2ccccc12	0	0	0	0	0	0	-
CC(C)CCNC(=O)C(CC(C)C)N(Cc1ccc2c(c1)OCO2)C(=O)c1snc(C(N)=O)c1N (stereo unspecified)	0	0	0	0	0	0	-
C=CCc1cccc(/C=N/NC(=O)CCCNc2ccc(C)cc2)c1O	0	0	0	0	0	0	-
O=C(N/N=C/c1ccc(-c2cccc([N+](=O)[O-])c2)o1)c1ccccc1O	0	0	0	0	0	0	-
O=C1OC(c2ccc3ccccc3c2O)(c2ccc3ccccc3c2O)c2ccccc21	74.7	0	0	0	0	0	57.3	Diaphorase 10uM=0;Diaphorase 30uM=0
COC(=O)[C@@H]1C[C@@]2(O)[C@H](O)[C@H](O)[C@H](O)C[C@H]2N1CC(c1ccccc1)c1ccccc1	0	0	0	0	0	0	-
COc1ccccc1N1CCN(S(=O)(=O)c2ccc(Cl)s2)CC1	0	0	0	0	0	0	-
O=S(=O)(Nc1nc(-c2sccc2Cl)cs1)c1cc(Cl)ccc1Cl	0	0	0	0	0	59	-
COc1cccc(OC(=O)c2cc3ccccc3oc2=O)c1	0	0	0	0	0	0	-
CCc1ccc(C(=O)Cn2cnc3cc([N+](=O)[O-])ccc3c2=O)cc1	0	0	0	0	0	0	-
CCOc1ccccc1-n1c(=S)sc2c(=O)n(-c3ccc(C)cc3)c(=S)[nH]c21	98	0	0	0	0	0	78	Diaphorase 10uM=56;Diaphorase 30uM=51
COC(=O)C1CSc2[nH]c(=O)sc2C1c1ccc(O)c(OC)c1 (stereo unspecified)	0	0	0	0	0	77	-
SMILES	PfGluPho inh	aDG glyco up	H9c2 protect	FAS TE block	CRFBP-R2 agonist	CRFBP-R2 block	PfGluPho conf	others
Cc1cc(NC(=O)CCCSc2nc(-c3ccco3)cc(C(F)(F)F)n2)no1	0	0	0	0	0	0	-
C#CCOCCOCCOCCNc1nc(N2CCN(C(=O)CCCCCCCCCCNC(=O)Cn3cc(CCCCCN)nn3)CC2)nc(N2CCN(C(=O)CCCCCCCCCCNC(=O)[C@H](CO)n3cc(CCCCCN)nn3)CC2)n1	61.6	0	0	0	0	0	0
O=C(Nc1scc(-c2ccccc2)c1C(=O)O)c1ccccc1F	0	0	0	0	0	0	-
COc1cc(CN(C)Cc2ccccc2)cc(OC)c1O	0	0	0	0	0	0	-
O=C1OC(c2ccccc2)(c2ccc3cc(O)ccc3c2)c2ccccc21 (stereo unspecified)	61.8	0	0	0	0	0	0
Cc1c(Cl)cccc1N=Cc1ccc([N+](=O)[O-])s1	77.4	0	0	0	0	0	0
c1ccc2c(c1)nc(N1CCOCC1)c1nncn12	0	0	0	0	0	0	-
O=C(Nc1cc(S(=O)(=O)N2CCOCC2)ccc1N1CCCC1)c1ccc(Cl)cc1	60	0	0	0	0	0	0
O=C(Nc1cc(S(=O)(=O)N2CCOCC2)ccc1O)c1ccc(NS(=O)(=O)c2ccc(Cl)s2)cc1	0	0	0	0	0	0	-
Cc1ccc(/C=C2\Oc3c(ccc(O)c3CN3CCN(C)CC3)C2=O)cc1	0	0	0	0	0	0	-
COc1ccc([N+](=O)[O-])cc1NC(=O)CSc1ccccc1	0	0	0	0	0	0	-
COc1cccc(-c2nn(C)c3sc(C(=O)NCc4ccc(C)o4)cc23)c1	63.7	0	0	0	0	0	0
Clc1ccc(Nc2ncnc3c2cnn3-c2ccccc2)cc1	111.1	0	0	0	0	0	0
CCCC(C)C(=O)Nc1cc(S(=O)(=O)N2CCCCC2)ccc1N1CCOCC1 (stereo unspecified)	0	0	0	0	0	0	-
C=CCSc1nnc(NC(=O)c2ccc(N3CCCC3=O)cc2)s1	0	0	0	0	0	0	-
Cc1ccc(CNC(=O)Cc2noc3ccccc23)cc1	0	0	0	0	0	0	-
O=[N+]([O-])c1ccc(-c2nc3ccc([N+](=O)[O-])cc3[nH]2)cc1	85.9	0	0	0	0	0	0
CC1(C)CC(=O)C(=Cc2cn(CCC#N)nc2-c2ccc(Cl)cc2)C(=O)C1	0	0	0	0	0	0	-
O=C(CC1SC(=Nc2ccccc2)N(CCO)C1=O)Nc1ccccc1 (stereo unspecified)	0	0	0	0	0	0	-
O=S(=O)(NNc1ncc(C(F)(F)F)cc1Cl)c1ccc(F)cc1F	64.8	0	0	0	0	0	0
Cc1ccc(C(=O)N2CCN(Cc3nc4sc5c(c4c(=O)[nH]3)CCCC5)CC2)cc1	0	0	0	0	0	0	-
Nc1nonc1-n1nnc(C(=O)N/N=C/c2cccc(F)c2)c1-c1ccccc1	85.3	0	0	0	0	0	0
Cc1ccc(-n2nnnc2-c2ccccc2Br)cc1	62	0	0	0	0	0	0
